Source: PubChem BioAssay (National Center for Advancing Translational Sciences (NCATS))
SMN2 splice enh = enhancers of SMN2 splice variant expression; HEK293 SMN2-luciferase splicing reporter, luminescence, 30-36 h; Potency, µM (highest dose often 46.1 µM), for the others: at the highest dose activity change, positive = activation, most hits filed as activators; 210,000 compounds, 2.8% hits; also: % of control where 0% means no effect; nearly all actives have a fitted effect of over 55% in size
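qHTS luciferase splicing reporter: luminescence rises when SMN2 exon 7 is included in transfected HEK293 cells. Compound exposure lasted 30-36 h at 37C, with 4.5 mM final sodium butyrate as control, followed by a ONE-Glo read.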
Rab9 promoter act = activators of Rab9 promoter | Huh7 Rab9 promoter-luciferase reporter, luminescence, 24 h | AID 485297 | 320,000 compounds, 2.8% hits | Potency, µM (series often up to 9.22 µM), for the others: at the highest dose activation, negative = inhibition, usual class: activators; also: % of control where 0% means no effect; nearly all actives have a fitted effect of over 60% in size
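Steps: seed 1500 Huh7 Rab9-luc cells per well, rest 2 h at 37 °C; add compound in DMSO; incubate 24 h; add luciferase reagent, 10 min ambient; read luminescence.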
NPC1 prom act = activators of NPC1 promoter | Huh7 NPC1 promoter luciferase reporter, 24 h | 320,000 compounds, 2.4% hits | AID 485313 | Potency, µM (highest dose often 9.22 µM), for the others: at the highest dose activation, most hits filed as activators; also: % of control where 0% means no effect; nearly all actives have a fitted effect of over 60% in size
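Cells: Huh7 expressing luciferase under the NPC1 promoter, 1500/well. Seeded 2 h, compound added, incubated 24 h at 37 °C. Luciferase reagent, 10 min ambient, then luminescence.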
KinaseGlo FLuc = counter-screen: inhibitors of Kinase-Glo firefly luciferase; 200,000 compounds, 0.28% hits; Kinase-Glo luciferase, ATP luminescence, 8 min; Potency, µM (doses to about 38.3 µM), for inactives: at the top dose activity change, negative = inhibition, usual class: inhibitors; also: % is scaled to controls: 0 for no effect and ±100 for the full control effect; nearly all actives have a fitted effect of over 60% in size
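Inhibition of Kinase-Glo luciferase light generation was assessed at 10 uM ATP in pH 7.2 imidazole buffer, with luminescence measured after eight minutes at ambient temperature.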
ELG1 genotox = induces genotoxicity in HEK293T cells with luciferase-tagged ELG1 | HEK293T ELG1-luciferase reporter, luminescence, 16 h | Potency, µM (series often up to 46 µM), for inactives: at the top dose activity change, positive = activation, usual class: activators | 330,000 compounds, 1.3% hits | AID 504466; also: % of control where 0% means no effect; nearly all actives have a fitted effect of over 60% in size
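Reporter readout depends on ELG1 protein level, which increases with genetic stress. After 16 hr compound exposure at 37 °C, luciferase activity was quantified using ONE-Glo.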
FLuc counter = firefly luciferase modulation, counter-screen for miR-21 project | P08659 | purified FLuc, Km substrates, luminescence inhibition | Potency, µM (series often up to 57.5 µM), for inactives: at the top dose activity change, negative = inhibition, hits mostly inhibitors | 360,000 compounds, 6.9% hits | AID 588342;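 also: plate controls were vehicle for no effect and reference inhibitor for full effect; nearly all actives have a fitted effect of over 55% in size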
Target sequence (P08659 whole entry, looked up): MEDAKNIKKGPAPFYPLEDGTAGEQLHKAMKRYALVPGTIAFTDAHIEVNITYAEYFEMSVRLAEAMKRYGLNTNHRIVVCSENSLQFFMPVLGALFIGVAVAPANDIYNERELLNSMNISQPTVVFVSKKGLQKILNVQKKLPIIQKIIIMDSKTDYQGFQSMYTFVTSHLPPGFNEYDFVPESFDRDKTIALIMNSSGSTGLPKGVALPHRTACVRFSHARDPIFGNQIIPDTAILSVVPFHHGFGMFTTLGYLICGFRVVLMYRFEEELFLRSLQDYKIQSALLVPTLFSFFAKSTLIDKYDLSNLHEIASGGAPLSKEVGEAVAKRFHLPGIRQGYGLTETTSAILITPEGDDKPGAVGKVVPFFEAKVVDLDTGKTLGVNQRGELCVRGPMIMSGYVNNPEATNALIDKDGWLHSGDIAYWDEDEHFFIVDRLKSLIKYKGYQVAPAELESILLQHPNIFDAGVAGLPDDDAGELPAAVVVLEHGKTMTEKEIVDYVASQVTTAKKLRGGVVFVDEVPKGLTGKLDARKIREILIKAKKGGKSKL
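Purified P. pyralis luciferase, 10 nM final, with Km-level 10 uM D-luciferin and 10 uM ATP in 50 mM Tris acetate pH 7.5, 10 mM Mg acetate, 0.01% Tween-20, 0.05% BSA; 6-point qHTS titration about 60 µM downward; luminescence read.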
Numbers without * were called inactive; ? = inconclusive; . = not tested or not shown; [ ] = dose if it differs, or a comment. This is a sample that favours compounds with a hit; in the whole collection about 7.5% have one here. Calls follow the shape of the dose curve; as a rule, active = well fitted curve in the direction sought with a large enough effect; inconclusive = small, poorly fitted or top-dose-only effect, or another doubt; inactive = no such curve, though single readings can be large; an effect the other way counts as inactive or inconclusive. Potency is read from the fitted curve at half-maximal effect.

SMILES | SMN2 splice enh | Rab9 promoter act | NPC1 prom act | KinaseGlo FLuc | ELG1 genotox | FLuc counter
COc1cccc(-c2nccc(NCc3cccc(C)c3)n2)c1 | 11.2µM* | . | . | -4.2% | . | .
O=C(N/N=C/c1ccc2c(c1)OCO2)c1cccnc1 | . | 12.6% | 28.2% | . | 23.7% | 26.9µM*
CCc1ccc(CSc2nccn2-c2ccccc2)cc1 | -3.4% | 0.3% | -3.1% | -7.6% | 0.1% | -1.5%
Brc1ccc(/C=C/C=N/Nc2nc3ccccc3s2)cc1 | -17.6% | . | ? | -3.2% | 2.1% | 9.53µM*
Cn1cnnc1SCC(=O)c1cc2ccccc2o1 | 6.0% | -0.8% | -1.0% | 1.6% | 0.6% | -3.4%
COc1ccccc1-c1cc(=O)c2cccc(OC)c2o1 | 22.9% | . | . | -2.6% | . | .
CCC(=O)Nc1ccc2c(c1)ncn2-c1ccc(C)cc1 | 8.91µM* | 2.51µM* | 2.24µM* | 0.7% | ? | 8.49µM*
CCS(=O)(=O)N1Cc2ccccc2CC1C(=O)Nc1nccs1 (stereo not given) | 17.8µM* | 5.0% | 0.1% | 3.2% | ? | ?
[O-]/[N+](=C/c1ccc(F)cc1)c1ccccc1 | -8.7% | 20.6% | 21.1% | -14.9% | 3.8% | ?
COc1ccc(OC)c(S(=O)(=O)N/N=C\c2ccc3c(c2)OCO3)c1 | . | 21.4% | 25.6% | . | ? | 9.53µM*
Cc1cccc(-c2noc(C3CCCCC3)n2)c1 | 24.5% | . | . | -8.5% | . | 3.01µM*
Clc1ccc(C2=NOC(c3nnc(-c4ccccc4)o3)C2)cc1 (stereo not given) | . | -2.5% | -3.5% | . | 5.3% | 3.2%
COc1ccc(Cn2c(CO)cnc2SCc2ccc(C)cc2)cc1 | . | . | . | . | . | 16.9µM*
CC[N+](CC)(CC)CC(=O)Nc1ccc(SC(F)F)cc1 | 1.0% | 0.1% | -7.0% | -0.6% | -1.3% | -2.1%
CCN(CC(=O)Nc1c(F)cccc1F)C(=O)c1ccc(OCc2c(C)noc2C)cc1 | . | -3.3% | -4.1% | . | 0.9% | 6.0%
Cc1cccc(NC(=O)CN(C)C(=O)C2CC2)c1C | . | -0.6% | -0.2% | . | -2.1% | .
O=C(N/N=C/c1ccc(Cl)c([N+](=O)[O-])c1)c1cc(-c2ccccc2)nc2ccccc12 | -33.8% | 1.0% | -5.6% | 8.5% | 26.5% | ?
Cc1ccc(-c2cc(C(=O)N/N=C/c3ccc([N+](=O)[O-])o3)c3ccccc3n2)o1 | . | ? | ? | . | -4.7% | 0.301µM*
Cc1[nH]c2ccccc2c1C(=O)/C=C/c1ccccc1 | 27.7% | ? | 3.16µM* | 5.4% | 13.8% | 4.78µM*
CN(C)c1cc(N/N=C\c2ccccc2)nc(N(C)C)n1 | . | -10.0% | 10.5% | -2.0% | -8.0% | ?
O=C(O)c1c2c(c(O)c3c1CN(C1CCCCC1)CO3)OCN(C1CCCCC1)C2 | 10.6%[9.22 µM] | . | . | -5.5%[7.66 µM] | . | .
C/C(=N/Nc1ccccc1[N+](=O)[O-])c1ccc(C)c([N+](=O)[O-])c1 | . | ? | 3.16µM* | . | 9.1% | -1.1%
CSC1=N/C(=C\c2cccnc2)C(=O)N1c1ccccc1 | 11.4% | -2.8% | 0.6% | -1.0% | 15.2% | 12µM*
N#C/C(=C\c1c(Oc2ccccc2F)nc2ccccn2c1=O)C(=O)NC1CCS(=O)(=O)C1 (stereo not given) | . | 7.0% | -2.3% | . | -3.6% | -3.0%
O=C(/C=C/c1c(Cl)cccc1Cl)Nc1ccncc1 | -22.1% | ? | 26.3% | 14.5% | ? | 3.01µM*
CC1CCN(CCCNC(=O)c2cc(Sc3ccc(F)cc3)nc3ccccc23)CC1 | . | . | . | . | . | -0.8%
O=C(COCC(=O)N/N=C/c1ccccc1F)N/N=C/c1ccccc1F | 7.6% | 12.7% | -0.4% | -5.4% | 1.3% | ?
COc1ccc(OC)c(Nc2nc(-c3ccncc3)nc3ccccc23)c1 | . | -14.0% | -24.2% | . | -2.9% | -0.9%
COc1cccc(/C=C2\SC(=S)N(N3C(=O)CCCC3=O)C2=O)c1 | 11.5% | -11.1% | -0.6% | -2.4% | 1.5% | 21.3µM*
